Each structure is given as a SMILES string. Compounds without any hit were thinned out: in the full panel of roughly 83,000, 20% have a hit.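 Values shown are percent growth following 48 h exposure of cells in 96-well plates to a single concentration of compound; below 10 was considered active.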 Activity calls are given as the source filed them.

The test relates to CAKI-1 renal. The test can be described thus: NCI-60 one-dose screen, 48 h (100 = growth as untreated, 0 = no growth, -100 = all killed). Particulars: 10 µM. Here is the method:
Growth inhibition of the CAKI-1 human tumor cell line is measured as a screen for anti-cancer activity. Cells are grown in 96 well plates and exposed to the test compound for 48 hours. Compounds are tested at a single concentration, which is 10^-5 M for most compounds. The reported endpoint is percent growth (GI% or GIPRCNT), where numbers from 0 - 100% represent growth inhibition, and numbers from -100% - 0 represent cell death. For example, a value of 40 represents 60% growth inhibition. A value of 0 means no net growth occurred over the course of the experiment. A value of -40 indicates 40% of cells at the beginning of the experiment died by the end of the experiment. A value of -100 means all cells are dead at the end of the experiment.
NCI-60 Human Tumor Cell Lines Screen was performed using the standard one-dose NCI protocol, which is described in more detail at https://dtp.cancer.gov/discovery_development/nci-60/default.htm.
Compounds with GIPRCNT values below 10 were considered active. Activity score was based on GIPRCNT using the following formula: […]
Score is 0 for GIPRCNT values of 100 or above, 50 for GIPRCNT values of 0, and 100 for GIPRCNT values of -100.
As for `O=c1oc2ccccc2cc1-c1csc(N=Nc2c(O)[nH]c3ccc(Br)cc23)n1`, the growth is 84.5% (inactive).
Then `COc1ccc(N2N=C(c3ccc4c(c3)OCCO4)CC2c2cccc(NC(=O)CCCNS(=O)(=O)c3ccc(F)cc3)c2)cc1` (stereo not given), with 53.9% (inactive); and `CCCCOc1ccc(Nc2nc3ccccc3nc2Nc2ccc(OCCCC)cc2)cc1`, with 91.8% (inactive).
The result for `O=C1Nc2cc(-c3ccc(NC(=O)c4cccs4)cc3)ccc2/C1=C/c1ccc[nH]1` reads 89.7% (inactive); that for `Cc1nc2c(cnn2-c2ccccc2)c(=O)n1-c1ccc(NC(=O)c2ccc(F)cc2)cc1`, 65.7% (inactive); that for `CC(=O)Oc1ccccc1C(=O)Oc1ccc(C(=O)/C=C/c2ccncc2)cc1`, 59.7% (inactive).
The result for `CC(=O)Nc1ccc(-n2cnc3cc(-c4ccc(NS(C)(=O)=O)cc4)ccc32)cc1` reads 17.5% (inactive); that for `CC(=O)Nc1ccc(-c2cn(-c3cccc(C(=O)Nc4ccc(Cl)c(C(F)(F)F)c4)c3)nn2)cn1`, -27.8% (active); that for `COc1ccc2[nH]cc(/C=N/Nc3cccc(Cl)n3)c2c1`, 46.7% (inactive).
In the case of `CCCCSc1nc(Nc2ccc(/C(C)=N/NC(N)=S)cc2)c(C#N)c(-c2ccc(OC)cc2)n1`, the growth was 51.6% (inactive).
As to `CN1CCN(c2ccc(C(=O)/C=C/c3cc(C(F)(F)F)ccc3Cl)cc2)CC1`, the growth is -95.2% (active).
Then `COc1cc(/C=C/C(=O)c2ccc(NC(=O)CN3C(=O)NC(C)(c4ccccc4)C3=O)cc2)cc(OC)c1OC` (stereo not given), with 75.3% (inactive).
In the case of `Cc1ccn2c(C(=O)c3ccc(Br)cc3)cc(-c3cc(-c4ccc(N(C)C)cc4)c(C#N)c(N)n3)c2c1`, the growth was 67.2% (inactive).
The result for `O=C1Nc2cc(-c3ccc(NC(=O)c4cccc([N+](=O)[O-])c4)cc3)ccc2/C1=C/c1ccc[nH]1` reads 97.8% (inactive).
Turning to `CN1C(=O)N(C)C2SC(N/N=C/C=C/c3ccccc3)=NC21` (stereo not given), the growth is 83.6% (inactive).
As to `CC1CC(c2ccc(N(C)C)cc2)=NN1c1nc(O)c(C2=c3cc(Br)ccc3=NC2=O)s1` (stereo not given), the growth was 101% (inactive).
For the compound `O=C1CCC(N2Cc3cc(CC(=O)Nc4ccc(N5CCCCC5)cc4)ccc3C2=O)C(=O)N1` (stereo not given), the growth is 87.6% (inactive).
Turning to `O/N=C(\CSc1nnc(-c2c[nH]c3ccccc23)n1-c1ccccc1)c1ccc(Cl)cc1`, the growth was -10.7% (active).
Then `COc1cc(/C=C/C(=O)c2ccc(F)cc2)ccc1Oc1nc(Nc2ccc(F)cc2)nc(N(C)C)n1`, with 58% (inactive).
The result for `COc1cc2c(cc1OC)CN(CCCCOc1cc(O)c3c(=O)cc(-c4ccccc4)oc3c1)CC2` reads 56.9% (inactive); that for `O=C(Cn1cc(CSc2nnc3oc4ccccc4n23)nn1)Nc1ccc(Br)cc1`, 71.2% (inactive).
The result for `N#Cc1ccc(-c2nn(-c3ccc(C(=O)O)cc3)cc2CNc2ccc(Oc3ccccc3)cc2)cc1` reads 59.7% (inactive); that for `CCCn1c(O)c(N=Nc2nc(-c3cc4ccccc4oc3=O)cs2)c2cc(Br)ccc21`, 96.4% (inactive); that for `Clc1cccc(N/N=C/c2c[nH]c3ccccc23)n1`, 35.5% (inactive).
Consider `C/C(=C\CC/C=C(\C)CC/C=C(\C)CC[C@@H](O)C(C)(C)O)CC/C=C(\C)CC[C@@H](O)C(C)(C)O`, for which the growth is 47.4% (inactive).
Then `Brc1ccc(/C=C/c2n(Cc3ccc4ccccc4c3)c3ccccc3[n+]2Cc2ccc3ccccc3c2)cc1`, with -29.9% (active); and `COc1ccc(-c2ccc(/C=N/NC(=O)c3[nH]c4ccc(Br)cc4c3-c3ccccc3)s2)cc1`, with 94.8% (inactive); and `Cc1cc(C)cc(Oc2cccc(-c3c(C)nnn3C3CCN(CCN(C)C)CC3)n2)c1`, with 7.83% (active).
For `Cc1cc2c(c(O)c1Br)-c1ncoc1C(=O)[C@]1(C)CC[C@H](C(C)C)[C@H]21`, the growth is 55.4% (inactive).
Take `Cc1cc(=O)oc2cc(OCCCCOc3ccc(/C=C/C(=O)Nc4ccc(F)c(Cl)c4)cc3)ccc12`: the growth is 96% (inactive).
For `O=C(CS(=O)(=O)c1oc(-c2ccc(Cl)cc2)nc1S(=O)(=O)c1ccc(Cl)cc1)N1CCOCC1`, the growth was 30.9% (inactive).
Consider `Cc1ccc2nc(-c3ccc(-c4nnc(SCC(=O)Nc5ccc(Br)cc5)o4)cc3)[nH]c2c1`, for which the growth was 76.5% (inactive).
Then `Cc1ccc(-c2cc(-c3cc4ccccc4nc3Cl)[nH]c(=O)n2)cc1`, with 24.8% (inactive).
Regarding `CC1(C)CC[C@]23CC[C@]4(C)[C@H](CC[C@@H]5[C@@]6(C)CC[C@H](N)C(C)(C)[C@@H]6CC[C@]54C)[C@H]2[C@H]1OC3=O`, the growth is -98.2% (active).
Consider `COC1CC(Cn2cc(COc3ccc4ccc(=O)oc4c3)nn2)C(OCc2ccccc2)C(OCc2ccccc2)C1OCc1ccccc1` (stereo not given), for which the growth is 84% (inactive).
For the compound `Nc1n[nH]c2cccc(C#Cc3cccc(NC(=O)Nc4cc(C(F)(F)F)cc(C(F)(F)F)c4)c3)c12`, the growth is -15.6% (active).
Then `COc1ccc(CCN2C(=O)/C(=C/c3csc(C#N)n3)SC2=S)cc1OC`, with 25.3% (inactive).
In the case of `O=C1Nc2cc(Cl)ccc2/C1=C/c1ccc(OCc2ccc(Br)cc2F)cc1`, the growth is -59% (active).
Then `CC(=O)Nc1ccc(-c2cn(-c3cccc(C(=O)Nc4cc(C(F)(F)F)cc(C(F)(F)F)c4)c3)nn2)cn1`, with -44.3% (active); and `CN1C(=O)N(C)C2SC(N/N=C/c3ccccc3F)=NC21` (stereo not given), with 67.4% (inactive).

The values are drawn from PubChem BioAssay (NCI).
